# Hit rate of the full screen: of about 330,000 compounds, about 4,100 (1.2%) were called active. No stated cut-off is given here; in the data, active means inhibition above about 50%; inactive means the rest. The full list was thinned out, with actives kept by preference.
# Target: Sentrin-specific protease 8 (Homo sapiens) (UniProt Q96LD8)
# Assay: blockers of human SENP8 peptidase activity – biochemical, luminescence, primary screen (AID 2540)
# Conditions: purified SENP8, Z-RLRGG-aminoluciferin cleavage, at 10 µM, hits give high values
# Sentrin-specific protease 8 (Homo sapiens), sequence (Q96LD8 whole entry, looked up): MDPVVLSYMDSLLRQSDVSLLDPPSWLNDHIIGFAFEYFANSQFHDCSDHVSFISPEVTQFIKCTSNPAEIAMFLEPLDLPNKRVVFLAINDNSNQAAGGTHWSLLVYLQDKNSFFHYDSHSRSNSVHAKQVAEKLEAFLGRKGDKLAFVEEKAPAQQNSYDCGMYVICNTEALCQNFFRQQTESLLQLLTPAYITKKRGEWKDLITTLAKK
row,SMILES,inhibition
1,CC(=O)c1ccc(OC(NC(=O)Cc2ccccc2)C(Cl)(Cl)Cl)cc1 (stereo not given),-0.124% (inactive)
2,COc1ccccc1CN1CCN(C(=O)Cc2ccccc2)CC1,-9.12% (inactive)
3,COc1cccc(-c2nc3ccc(N4CCN(C)CC4)cc3[nH]2)c1,57.4% (active)
4,CCOC(=O)c1c(N)n(CCN2CCOCC2)c2nc3ccccc3nc12,2.3% (inactive)
5,CCOc1ccc(CN(CCCl)CCCl)cc1C(=O)OC,-7.06% (inactive)
6,COc1cc(Cn2c(N)c(C(=O)NCc3ccco3)c3nc4ccccc4nc32)cc(OC)c1OC,90.9% (active)
7,CN(C)P(=S)(Nc1ccccc1)C(Cl)(Cl)Cl (stereo not given),-7.38% (inactive)
8,CCOC(=O)c1c(N)n(Cc2ccccc2)c2nc3ccccc3nc12,9.31% (inactive)
9,CN1CCN(c2cc(N3CCNCC3)ccc2[N+](=O)[O-])CC1,2.96% (inactive)
10,Cc1nc2ccc(N3CCN(C)CC3)cc2nc1C,-5.08% (inactive)

# — PubChem BioAssay AID2540 (Sanford-Burnham Center for Chemical Genomics, 2010)
